# Assay results: the supplement of paper PMC6411743
# ± gives the standard deviation of the averaged measurements. The full data set covers some 6,200 targets. This sample favours those with the largest changes.
# Tests used:
# Assay in all cases: NP40-soluble protein abundance relative to vehicle (solubility fold change) (ratio); higher = more soluble protein in presence of AMP-PNP
# UniProt Q9BY77|Q9BY77-2 = molecular target: T1, UniProt Q9BY77|Q9BY77-2
# T1 sequence (whole entry): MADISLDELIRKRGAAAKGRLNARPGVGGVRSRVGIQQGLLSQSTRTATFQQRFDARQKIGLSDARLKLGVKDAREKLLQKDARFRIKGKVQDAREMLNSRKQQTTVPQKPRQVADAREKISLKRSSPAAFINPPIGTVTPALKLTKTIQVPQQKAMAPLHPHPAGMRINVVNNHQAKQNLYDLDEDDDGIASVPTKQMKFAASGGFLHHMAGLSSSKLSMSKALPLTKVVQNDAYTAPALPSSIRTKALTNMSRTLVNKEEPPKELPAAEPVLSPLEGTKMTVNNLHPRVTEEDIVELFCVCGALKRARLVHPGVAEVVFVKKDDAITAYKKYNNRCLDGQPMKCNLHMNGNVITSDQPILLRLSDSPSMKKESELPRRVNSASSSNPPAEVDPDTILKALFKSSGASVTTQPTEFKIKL
# Summary of the method: (§1)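 Crude Jurkat lysate, prepared by Dounce homogenisation, was exposed to eight concentrations from 0.1 to 10 mM for 10 min at room temperature and then 3 min at 37 °C. Solubilisation used 0.8% NP40 with benzonase for 60 min at 4 °C, followed by ultracentrifugation and TMT labelling of the supernatant for LC-MS/MS. After vsn normalisation of intensities, each value is the fold change against the detergent-processed vehicle within each replicate, across three independent experiments.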
# UniProt Q9H9J4|Q9H9J4-2 = molecular target: T2, UniProt Q9H9J4|Q9H9J4-2
# T2 sequence (whole entry): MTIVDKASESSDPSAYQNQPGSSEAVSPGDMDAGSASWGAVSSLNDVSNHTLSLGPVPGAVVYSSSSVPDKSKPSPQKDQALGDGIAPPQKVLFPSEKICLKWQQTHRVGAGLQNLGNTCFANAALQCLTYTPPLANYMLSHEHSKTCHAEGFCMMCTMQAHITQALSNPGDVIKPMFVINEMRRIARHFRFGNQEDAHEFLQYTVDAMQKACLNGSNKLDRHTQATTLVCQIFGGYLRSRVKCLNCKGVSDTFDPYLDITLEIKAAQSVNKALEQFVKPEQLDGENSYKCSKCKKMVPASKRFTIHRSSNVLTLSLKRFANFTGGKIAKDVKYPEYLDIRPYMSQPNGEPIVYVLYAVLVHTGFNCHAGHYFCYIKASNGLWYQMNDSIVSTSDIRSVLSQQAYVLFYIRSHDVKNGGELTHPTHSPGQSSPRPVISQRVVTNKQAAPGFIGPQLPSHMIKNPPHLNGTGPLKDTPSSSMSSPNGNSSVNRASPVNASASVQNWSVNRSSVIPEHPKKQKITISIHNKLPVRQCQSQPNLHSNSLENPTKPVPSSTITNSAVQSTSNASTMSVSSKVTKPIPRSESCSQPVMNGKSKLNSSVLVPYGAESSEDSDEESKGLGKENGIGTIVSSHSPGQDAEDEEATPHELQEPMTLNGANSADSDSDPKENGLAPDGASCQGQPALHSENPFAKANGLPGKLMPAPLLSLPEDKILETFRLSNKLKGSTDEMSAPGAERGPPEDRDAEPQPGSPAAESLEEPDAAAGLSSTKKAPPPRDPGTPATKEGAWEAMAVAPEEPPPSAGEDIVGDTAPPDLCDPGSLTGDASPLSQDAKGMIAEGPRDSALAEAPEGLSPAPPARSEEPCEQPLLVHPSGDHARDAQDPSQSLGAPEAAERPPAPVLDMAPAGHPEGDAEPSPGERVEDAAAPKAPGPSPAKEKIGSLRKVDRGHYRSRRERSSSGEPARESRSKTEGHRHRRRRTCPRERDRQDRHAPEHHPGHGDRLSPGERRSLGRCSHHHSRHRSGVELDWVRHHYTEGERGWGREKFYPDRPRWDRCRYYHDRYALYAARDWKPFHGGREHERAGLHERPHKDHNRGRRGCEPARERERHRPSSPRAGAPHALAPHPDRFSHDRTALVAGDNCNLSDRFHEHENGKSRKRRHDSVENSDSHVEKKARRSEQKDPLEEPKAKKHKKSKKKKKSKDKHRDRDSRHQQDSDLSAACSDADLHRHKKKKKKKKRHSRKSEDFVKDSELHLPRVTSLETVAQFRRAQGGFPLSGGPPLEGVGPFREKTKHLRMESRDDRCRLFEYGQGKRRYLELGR
# Summary of the method: as §1
# UniProt Q9NPJ3 = molecular target: T3, UniProt Q9NPJ3
# T3 sequence (whole entry): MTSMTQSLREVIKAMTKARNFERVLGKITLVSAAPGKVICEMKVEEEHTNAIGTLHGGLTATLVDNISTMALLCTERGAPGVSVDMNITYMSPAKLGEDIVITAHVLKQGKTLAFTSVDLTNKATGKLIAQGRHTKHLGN
# Summary of the method: as §1
# [1] = molecular target: T4, UniProt Q9NQ86-4|E9PBG3|Q9NQ86
# T4 sequence (whole entry): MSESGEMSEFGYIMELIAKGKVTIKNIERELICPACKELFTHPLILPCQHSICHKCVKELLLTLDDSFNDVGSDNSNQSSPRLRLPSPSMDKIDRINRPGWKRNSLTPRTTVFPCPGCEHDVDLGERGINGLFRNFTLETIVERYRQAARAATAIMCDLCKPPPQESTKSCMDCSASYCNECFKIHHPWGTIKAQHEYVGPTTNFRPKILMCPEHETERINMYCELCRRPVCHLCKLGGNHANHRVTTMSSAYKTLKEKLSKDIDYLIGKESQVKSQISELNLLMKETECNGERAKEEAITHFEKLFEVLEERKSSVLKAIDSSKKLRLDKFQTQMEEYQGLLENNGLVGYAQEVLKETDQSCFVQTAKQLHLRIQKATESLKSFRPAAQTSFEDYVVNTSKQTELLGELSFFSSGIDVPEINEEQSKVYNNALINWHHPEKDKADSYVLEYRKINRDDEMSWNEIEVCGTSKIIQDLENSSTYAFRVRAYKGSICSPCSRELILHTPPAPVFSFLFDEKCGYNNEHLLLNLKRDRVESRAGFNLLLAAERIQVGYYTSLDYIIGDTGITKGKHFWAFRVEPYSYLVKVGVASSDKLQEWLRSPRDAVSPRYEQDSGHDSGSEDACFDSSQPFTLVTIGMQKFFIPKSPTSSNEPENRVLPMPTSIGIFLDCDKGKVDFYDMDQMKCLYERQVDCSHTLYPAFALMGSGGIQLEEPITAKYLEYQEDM
# Summary of the method: as §1
# UniProt Q9NUS5 = molecular target: T5, UniProt Q9NUS5
# T5 sequence (whole entry): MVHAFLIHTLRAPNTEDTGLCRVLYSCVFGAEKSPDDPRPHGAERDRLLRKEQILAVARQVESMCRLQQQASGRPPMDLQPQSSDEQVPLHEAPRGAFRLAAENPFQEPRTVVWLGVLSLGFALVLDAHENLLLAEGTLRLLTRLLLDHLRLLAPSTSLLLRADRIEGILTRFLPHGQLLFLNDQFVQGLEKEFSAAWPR
# Summary of the method: as §1
# [2] = molecular target: T6, UniProt Q9NVH6|Q9NVH6-7|Q9NVH6-8
# T6 sequence (whole entry): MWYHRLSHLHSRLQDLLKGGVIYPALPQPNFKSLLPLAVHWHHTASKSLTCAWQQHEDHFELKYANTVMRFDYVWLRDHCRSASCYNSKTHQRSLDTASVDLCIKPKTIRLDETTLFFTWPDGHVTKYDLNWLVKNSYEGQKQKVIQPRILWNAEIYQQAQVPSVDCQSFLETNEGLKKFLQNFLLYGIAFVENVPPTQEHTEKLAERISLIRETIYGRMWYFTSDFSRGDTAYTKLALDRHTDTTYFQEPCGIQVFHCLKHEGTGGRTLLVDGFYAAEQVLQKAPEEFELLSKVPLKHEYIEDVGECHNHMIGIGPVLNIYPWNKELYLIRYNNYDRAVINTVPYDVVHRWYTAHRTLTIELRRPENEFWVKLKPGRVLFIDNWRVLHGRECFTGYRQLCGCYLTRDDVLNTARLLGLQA
# Summary of the method: as §1
# VRK1 = molecular target: T7, VRK1 (UniProt Q99986)
# T7 sequence (whole entry): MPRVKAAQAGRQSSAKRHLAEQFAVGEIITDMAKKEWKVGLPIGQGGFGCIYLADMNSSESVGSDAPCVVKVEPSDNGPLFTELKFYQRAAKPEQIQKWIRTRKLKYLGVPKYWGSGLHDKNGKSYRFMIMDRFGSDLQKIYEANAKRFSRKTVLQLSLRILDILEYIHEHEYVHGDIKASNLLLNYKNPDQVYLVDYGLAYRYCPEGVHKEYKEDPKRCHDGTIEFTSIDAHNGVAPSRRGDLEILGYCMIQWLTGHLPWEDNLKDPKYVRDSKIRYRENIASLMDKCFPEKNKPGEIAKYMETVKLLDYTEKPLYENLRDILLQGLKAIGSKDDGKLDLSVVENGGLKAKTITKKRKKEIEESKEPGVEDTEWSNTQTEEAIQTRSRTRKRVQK
# Summary of the method: as §1
structure (smiles),measurement,setting,value
Nc1ncnc2c1ncn2[C@@H]1O[C@H](COP(=O)(O)OP(=O)(O)NP(=O)(O)O)[C@@H](O)[C@H]1O [adenylyl imidodiphosphate],NP40-soluble protein abundance,UniProt Q9BY77|Q9BY77-2; concentration: 6mM,1.17 ± 0.016
same,NP40-soluble protein abundance,UniProt Q9BY77|Q9BY77-2; concentration: 8mM,1.24 ± 0.028
same,NP40-soluble protein abundance,UniProt Q9BY77|Q9BY77-2; concentration: 10mM,1.37 ± 0.081
same,NP40-soluble protein abundance,UniProt Q9H9J4|Q9H9J4-2; concentration: 1mM,1.02 ± 0.026
same,NP40-soluble protein abundance,UniProt Q9H9J4|Q9H9J4-2; concentration: 2mM,1.03 ± 0.035
same,NP40-soluble protein abundance,UniProt Q9H9J4|Q9H9J4-2; concentration: 4mM,1.01 ± 0.035
same,NP40-soluble protein abundance,UniProt Q9H9J4|Q9H9J4-2; concentration: 6mM,0.993 ± 0.011
same,NP40-soluble protein abundance,UniProt Q9H9J4|Q9H9J4-2; concentration: 8mM,1.03 ± 0.03
same,NP40-soluble protein abundance,UniProt Q9H9J4|Q9H9J4-2; concentration: 10mM,1.04 ± 0.04
same,NP40-soluble protein abundance,UniProt Q9NPJ3; concentration: 1mM,0.947 ± 0.014
same,NP40-soluble protein abundance,UniProt Q9NPJ3; concentration: 2mM,0.9081 ± 0.0059
same,NP40-soluble protein abundance,UniProt Q9NPJ3; concentration: 4mM,0.9 ± 0.028
same,NP40-soluble protein abundance,UniProt Q9NPJ3; concentration: 6mM,0.974 ± 0.062
same,NP40-soluble protein abundance,UniProt Q9NPJ3; concentration: 8mM,0.976 ± 0.032
same,NP40-soluble protein abundance,UniProt Q9NPJ3; concentration: 10mM,0.948 ± 0.076
same,NP40-soluble protein abundance,[1]; concentration: 1mM,0.952 ± 0.04
same,NP40-soluble protein abundance,[1]; concentration: 2mM,0.976 ± 0.047
same,NP40-soluble protein abundance,[1]; concentration: 4mM,0.994 ± 0.042
same,NP40-soluble protein abundance,[1]; concentration: 6mM,0.998 ± 0.017
same,NP40-soluble protein abundance,[1]; concentration: 8mM,1 ± 0.044
same,NP40-soluble protein abundance,[1]; concentration: 10mM,1.01 ± 0.023
same,NP40-soluble protein abundance,UniProt Q9NUS5; concentration: 1mM,0.96 ± 0.016
same,NP40-soluble protein abundance,UniProt Q9NUS5; concentration: 2mM,0.936 ± 0.051
same,NP40-soluble protein abundance,UniProt Q9NUS5; concentration: 4mM,0.963 ± 0.02
same,NP40-soluble protein abundance,UniProt Q9NUS5; concentration: 6mM,0.948 ± 0.012
same,NP40-soluble protein abundance,UniProt Q9NUS5; concentration: 8mM,0.938 ± 0.038
same,NP40-soluble protein abundance,UniProt Q9NUS5; concentration: 10mM,0.936 ± 0.041
same,NP40-soluble protein abundance,[2]; concentration: 1mM,0.969 ± 0.051
same,NP40-soluble protein abundance,[2]; concentration: 2mM,0.9817 ± 0.0096
same,NP40-soluble protein abundance,[2]; concentration: 4mM,0.984 ± 0.06
same,NP40-soluble protein abundance,[2]; concentration: 6mM,0.972 ± 0.065
same,NP40-soluble protein abundance,[2]; concentration: 8mM,0.985 ± 0.018
same,NP40-soluble protein abundance,[2]; concentration: 10mM,0.969 ± 0.046
same,NP40-soluble protein abundance,VRK1; concentration: 1mM,1.08 ± 0.036
same,NP40-soluble protein abundance,VRK1; concentration: 2mM,1.1 ± 0.078
same,NP40-soluble protein abundance,VRK1; concentration: 4mM,1.22 ± 0.03
same,NP40-soluble protein abundance,VRK1; concentration: 6mM,1.43 ± 0.061
same,NP40-soluble protein abundance,VRK1; concentration: 8mM,1.51 ± 0.11
same,NP40-soluble protein abundance,VRK1; concentration: 10mM,1.56 ± 0.1
